Measured values reported in the supplement of paper PMC11732987, “Enantioselective OTUD7B fragment discovery through chemoproteomics screening and high-throughput optimisation” (Communications Chemistry, 2025).

Key:
Assay in all cases: log2 ratio of Biotin-Ahx-Ub-VS probe labelling (fragment/DMSO); higher = less target engagement (more negative = stronger competition), active = hit call of the paper (q ≤ 0.05, log2 ratio ≤ -1)
Conditions in all cases: compound concentration: 200 uM; treatment time: 3 h
ALG13 = target: T1, ALG13 (UniProt Q9NP73)
T1 sequence (whole entry): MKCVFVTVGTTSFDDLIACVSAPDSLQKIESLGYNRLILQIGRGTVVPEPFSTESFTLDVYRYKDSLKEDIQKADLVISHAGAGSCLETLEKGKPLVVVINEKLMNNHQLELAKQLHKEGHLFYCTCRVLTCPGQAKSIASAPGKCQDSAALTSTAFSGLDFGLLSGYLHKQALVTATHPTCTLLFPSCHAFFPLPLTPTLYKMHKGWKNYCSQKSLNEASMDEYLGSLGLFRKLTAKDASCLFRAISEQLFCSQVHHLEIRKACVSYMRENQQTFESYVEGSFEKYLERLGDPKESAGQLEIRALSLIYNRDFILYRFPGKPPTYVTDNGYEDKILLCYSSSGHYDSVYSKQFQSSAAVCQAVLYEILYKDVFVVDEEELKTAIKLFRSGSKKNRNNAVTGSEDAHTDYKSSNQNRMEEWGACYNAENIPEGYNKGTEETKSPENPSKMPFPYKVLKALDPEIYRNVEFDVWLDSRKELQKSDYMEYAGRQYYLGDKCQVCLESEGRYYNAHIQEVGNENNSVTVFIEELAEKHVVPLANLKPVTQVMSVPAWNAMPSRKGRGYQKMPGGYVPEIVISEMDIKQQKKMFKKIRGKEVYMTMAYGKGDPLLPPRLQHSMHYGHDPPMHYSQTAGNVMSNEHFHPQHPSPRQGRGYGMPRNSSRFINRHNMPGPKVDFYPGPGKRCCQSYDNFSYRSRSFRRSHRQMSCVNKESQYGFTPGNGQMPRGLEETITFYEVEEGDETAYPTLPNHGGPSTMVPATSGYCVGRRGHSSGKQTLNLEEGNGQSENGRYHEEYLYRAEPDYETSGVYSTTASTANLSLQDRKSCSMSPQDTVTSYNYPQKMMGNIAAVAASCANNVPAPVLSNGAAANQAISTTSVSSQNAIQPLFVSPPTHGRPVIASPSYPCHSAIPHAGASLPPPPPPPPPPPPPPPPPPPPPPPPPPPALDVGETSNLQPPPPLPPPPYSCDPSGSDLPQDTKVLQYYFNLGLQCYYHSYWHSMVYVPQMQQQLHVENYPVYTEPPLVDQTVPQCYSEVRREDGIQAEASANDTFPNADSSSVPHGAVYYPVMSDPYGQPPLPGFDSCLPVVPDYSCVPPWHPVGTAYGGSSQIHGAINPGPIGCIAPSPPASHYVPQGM
Outline: (§1)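 HEK293T lysate (495 µg per sample, in Tris/CHAPS/IGEPAL buffer with protease inhibitors) was treated in triplicate with fragment at 200 µM or with DMSO for 3 h. It was then treated with Biotin-Ahx-Ub-VS (0.5 µM final) for 1 h. Labelled DUBs were NeutrAvidin-enriched, digested with LysC and trypsin, and run by diaPASEF LC-MS/MS. Spectronaut label-free quantities were global-median-normalised. Values are average log2 ratios fragment/DMSO by unpaired t-test, using proteins with ≥2 unique peptides.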

ATXN3 = ATXN3 (UniProt P54252)
Outline: as §1

BAP1 = target: T2, BAP1 (UniProt Q92560)
T2 sequence (whole entry): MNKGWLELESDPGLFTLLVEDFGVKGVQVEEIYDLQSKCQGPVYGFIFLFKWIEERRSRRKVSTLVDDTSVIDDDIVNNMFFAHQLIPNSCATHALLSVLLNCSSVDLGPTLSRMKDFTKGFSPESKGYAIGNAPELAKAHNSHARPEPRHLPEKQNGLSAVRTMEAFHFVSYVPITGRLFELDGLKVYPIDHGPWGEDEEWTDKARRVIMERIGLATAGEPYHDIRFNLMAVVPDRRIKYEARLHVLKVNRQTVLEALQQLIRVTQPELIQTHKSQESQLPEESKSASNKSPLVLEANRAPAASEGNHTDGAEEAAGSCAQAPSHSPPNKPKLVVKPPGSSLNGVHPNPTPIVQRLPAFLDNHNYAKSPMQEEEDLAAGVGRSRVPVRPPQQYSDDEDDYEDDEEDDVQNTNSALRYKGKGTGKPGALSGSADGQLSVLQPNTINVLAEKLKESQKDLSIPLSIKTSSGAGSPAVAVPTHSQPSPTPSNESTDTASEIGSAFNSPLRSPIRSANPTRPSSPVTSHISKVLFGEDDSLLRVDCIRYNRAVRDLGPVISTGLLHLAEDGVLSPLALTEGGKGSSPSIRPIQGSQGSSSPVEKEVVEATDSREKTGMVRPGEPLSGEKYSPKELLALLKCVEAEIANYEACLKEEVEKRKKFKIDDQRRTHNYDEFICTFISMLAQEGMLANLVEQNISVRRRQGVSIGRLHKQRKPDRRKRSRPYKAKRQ
Outline: as §1

EIF3F = EIF3F (UniProt O00303)
Outline: as §1

EIF3H = EIF3H (UniProt O15372)
Outline: as §1

FAM105A = target: T3, FAM105A (UniProt Q9NUU6)
T3 sequence (whole entry): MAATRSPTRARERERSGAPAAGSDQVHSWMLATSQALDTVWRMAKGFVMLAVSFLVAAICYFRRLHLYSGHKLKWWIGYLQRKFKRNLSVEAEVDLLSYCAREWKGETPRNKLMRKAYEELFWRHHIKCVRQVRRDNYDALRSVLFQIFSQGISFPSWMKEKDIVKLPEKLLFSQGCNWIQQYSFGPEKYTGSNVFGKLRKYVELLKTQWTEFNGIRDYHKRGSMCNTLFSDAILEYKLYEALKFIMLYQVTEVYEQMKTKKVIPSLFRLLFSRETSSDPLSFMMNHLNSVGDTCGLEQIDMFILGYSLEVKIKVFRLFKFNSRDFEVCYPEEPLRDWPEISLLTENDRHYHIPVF
Outline: as §1

OTUB1 = OTUB1 (UniProt Q96FW1)
Outline: as §1

OTUD4 = target: T4, OTUD4 (UniProt Q01804)
T4 sequence (whole entry): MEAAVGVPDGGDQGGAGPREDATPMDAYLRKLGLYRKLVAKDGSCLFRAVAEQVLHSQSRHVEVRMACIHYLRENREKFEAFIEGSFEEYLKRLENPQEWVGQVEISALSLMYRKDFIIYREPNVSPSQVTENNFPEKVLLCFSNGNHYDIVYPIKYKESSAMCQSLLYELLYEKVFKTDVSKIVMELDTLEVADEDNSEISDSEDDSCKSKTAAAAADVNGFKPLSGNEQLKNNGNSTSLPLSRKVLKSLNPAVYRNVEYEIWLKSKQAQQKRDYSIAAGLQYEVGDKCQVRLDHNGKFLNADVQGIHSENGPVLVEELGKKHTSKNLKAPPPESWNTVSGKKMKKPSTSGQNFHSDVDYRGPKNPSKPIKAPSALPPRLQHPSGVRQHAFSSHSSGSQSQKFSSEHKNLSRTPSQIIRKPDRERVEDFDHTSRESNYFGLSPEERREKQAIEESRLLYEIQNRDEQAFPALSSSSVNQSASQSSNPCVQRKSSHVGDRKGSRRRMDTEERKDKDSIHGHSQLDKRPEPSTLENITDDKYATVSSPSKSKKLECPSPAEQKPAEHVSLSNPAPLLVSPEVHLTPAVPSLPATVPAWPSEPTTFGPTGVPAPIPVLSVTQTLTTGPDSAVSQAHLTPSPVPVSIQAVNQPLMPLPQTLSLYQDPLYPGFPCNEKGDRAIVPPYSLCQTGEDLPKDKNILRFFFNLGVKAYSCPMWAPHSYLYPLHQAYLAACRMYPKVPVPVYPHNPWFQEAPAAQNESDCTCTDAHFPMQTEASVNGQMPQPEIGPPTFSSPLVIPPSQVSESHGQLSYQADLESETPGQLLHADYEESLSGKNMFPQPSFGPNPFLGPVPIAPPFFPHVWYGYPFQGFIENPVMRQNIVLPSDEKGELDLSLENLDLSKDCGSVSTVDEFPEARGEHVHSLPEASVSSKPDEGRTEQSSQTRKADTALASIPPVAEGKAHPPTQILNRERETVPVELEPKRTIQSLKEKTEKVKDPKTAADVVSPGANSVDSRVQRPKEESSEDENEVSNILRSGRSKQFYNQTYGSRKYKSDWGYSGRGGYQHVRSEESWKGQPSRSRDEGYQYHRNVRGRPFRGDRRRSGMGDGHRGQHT
Outline: as §1

OTUD5 = target: T5, OTUD5 (UniProt Q96G74)
T5 sequence (whole entry): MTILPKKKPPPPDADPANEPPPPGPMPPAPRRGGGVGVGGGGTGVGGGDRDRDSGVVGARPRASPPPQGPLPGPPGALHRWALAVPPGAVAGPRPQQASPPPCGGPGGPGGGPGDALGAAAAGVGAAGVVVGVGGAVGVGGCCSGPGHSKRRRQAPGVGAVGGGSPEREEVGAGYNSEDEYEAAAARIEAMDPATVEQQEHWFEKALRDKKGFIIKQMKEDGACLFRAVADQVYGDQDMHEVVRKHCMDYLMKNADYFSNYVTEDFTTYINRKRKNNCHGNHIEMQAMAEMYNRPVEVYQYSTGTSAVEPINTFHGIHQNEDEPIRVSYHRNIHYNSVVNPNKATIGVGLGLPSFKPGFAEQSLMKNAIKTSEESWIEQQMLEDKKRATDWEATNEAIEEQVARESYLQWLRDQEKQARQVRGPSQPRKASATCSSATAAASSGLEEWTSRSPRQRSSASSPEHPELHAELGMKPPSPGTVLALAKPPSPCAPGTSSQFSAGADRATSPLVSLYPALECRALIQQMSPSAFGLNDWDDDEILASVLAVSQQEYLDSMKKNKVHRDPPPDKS
Outline: as §1

Measured: log2 ratio of Biotin-Ahx-Ub-VS probe labelling

EIF3F, sequence (O00303 whole entry): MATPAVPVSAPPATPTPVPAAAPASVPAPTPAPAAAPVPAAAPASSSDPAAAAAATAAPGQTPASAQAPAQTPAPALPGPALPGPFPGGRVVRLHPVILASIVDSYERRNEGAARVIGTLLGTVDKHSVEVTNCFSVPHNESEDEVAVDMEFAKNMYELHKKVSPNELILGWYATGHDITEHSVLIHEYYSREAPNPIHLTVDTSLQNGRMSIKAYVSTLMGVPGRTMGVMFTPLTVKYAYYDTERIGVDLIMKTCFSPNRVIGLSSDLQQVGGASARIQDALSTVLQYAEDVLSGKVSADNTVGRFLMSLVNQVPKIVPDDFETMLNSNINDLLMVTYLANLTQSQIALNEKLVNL
OTUB1, sequence (Q96FW1 whole entry): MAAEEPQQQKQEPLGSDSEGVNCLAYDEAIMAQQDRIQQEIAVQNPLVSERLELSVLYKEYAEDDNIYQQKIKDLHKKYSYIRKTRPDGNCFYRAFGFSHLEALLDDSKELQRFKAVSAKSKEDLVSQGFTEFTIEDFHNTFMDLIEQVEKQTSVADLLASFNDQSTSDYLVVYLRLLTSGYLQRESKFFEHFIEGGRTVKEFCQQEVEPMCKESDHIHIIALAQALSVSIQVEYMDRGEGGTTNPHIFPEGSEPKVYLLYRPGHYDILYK
EIF3H, sequence (O15372 whole entry): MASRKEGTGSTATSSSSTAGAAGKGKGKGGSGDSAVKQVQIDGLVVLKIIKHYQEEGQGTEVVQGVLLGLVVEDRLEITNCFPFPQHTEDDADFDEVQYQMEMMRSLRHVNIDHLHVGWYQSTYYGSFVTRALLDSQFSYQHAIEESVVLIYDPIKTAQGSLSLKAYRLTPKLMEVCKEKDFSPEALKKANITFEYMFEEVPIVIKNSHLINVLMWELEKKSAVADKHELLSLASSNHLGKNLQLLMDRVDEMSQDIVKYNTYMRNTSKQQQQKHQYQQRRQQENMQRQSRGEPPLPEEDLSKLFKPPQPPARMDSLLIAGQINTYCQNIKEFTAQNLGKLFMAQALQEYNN
ATXN3, sequence (P54252 whole entry): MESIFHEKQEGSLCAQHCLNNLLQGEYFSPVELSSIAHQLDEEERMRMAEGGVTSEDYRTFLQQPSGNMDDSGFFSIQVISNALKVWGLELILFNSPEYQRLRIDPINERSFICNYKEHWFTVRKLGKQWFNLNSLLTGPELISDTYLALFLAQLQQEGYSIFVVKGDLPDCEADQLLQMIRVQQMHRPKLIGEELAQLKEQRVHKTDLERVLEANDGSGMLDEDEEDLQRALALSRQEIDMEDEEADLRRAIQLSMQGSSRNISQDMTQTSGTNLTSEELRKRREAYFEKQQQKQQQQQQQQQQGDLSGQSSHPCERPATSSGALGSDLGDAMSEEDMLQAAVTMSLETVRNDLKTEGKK

Cc1ccc(C)c(Oc2ccc(CNC(=O)CCl)cn2)c1.Cl
inactive: ALG13 -0.222 | ATXN3 -0.48 | EIF3F -0.169 | EIF3H 0.199 | FAM105A -0.149 | OTUB1 0.0499 | OTUD4 -0.382 | OTUD5 -0.697
active: BAP1 -3.94
